Reference: PubChem BioAssay
Inconclusive results are not listed. For part of these data: Potency and affinity values are given separately. Calls of active or inactive are those of the source. Unless noted, the rule behind the calls is not given here.

Experiments:
[1] = biological target: ATP-dependent translocase ABCB1 (Homo sapiens) (UniProt P08183); test: P-glycoprotein substrate transport blockade – cell-based (AID 377; in the data active = fluorescence slope change above about 50%); conditions: MDR1-expressing cells, fluorescent substrate accumulation slope; stronger effect = higher value; concentration not given here
Chain of ATP-dependent translocase ABCB1 (Homo sapiens) (P08183 whole entry, looked up): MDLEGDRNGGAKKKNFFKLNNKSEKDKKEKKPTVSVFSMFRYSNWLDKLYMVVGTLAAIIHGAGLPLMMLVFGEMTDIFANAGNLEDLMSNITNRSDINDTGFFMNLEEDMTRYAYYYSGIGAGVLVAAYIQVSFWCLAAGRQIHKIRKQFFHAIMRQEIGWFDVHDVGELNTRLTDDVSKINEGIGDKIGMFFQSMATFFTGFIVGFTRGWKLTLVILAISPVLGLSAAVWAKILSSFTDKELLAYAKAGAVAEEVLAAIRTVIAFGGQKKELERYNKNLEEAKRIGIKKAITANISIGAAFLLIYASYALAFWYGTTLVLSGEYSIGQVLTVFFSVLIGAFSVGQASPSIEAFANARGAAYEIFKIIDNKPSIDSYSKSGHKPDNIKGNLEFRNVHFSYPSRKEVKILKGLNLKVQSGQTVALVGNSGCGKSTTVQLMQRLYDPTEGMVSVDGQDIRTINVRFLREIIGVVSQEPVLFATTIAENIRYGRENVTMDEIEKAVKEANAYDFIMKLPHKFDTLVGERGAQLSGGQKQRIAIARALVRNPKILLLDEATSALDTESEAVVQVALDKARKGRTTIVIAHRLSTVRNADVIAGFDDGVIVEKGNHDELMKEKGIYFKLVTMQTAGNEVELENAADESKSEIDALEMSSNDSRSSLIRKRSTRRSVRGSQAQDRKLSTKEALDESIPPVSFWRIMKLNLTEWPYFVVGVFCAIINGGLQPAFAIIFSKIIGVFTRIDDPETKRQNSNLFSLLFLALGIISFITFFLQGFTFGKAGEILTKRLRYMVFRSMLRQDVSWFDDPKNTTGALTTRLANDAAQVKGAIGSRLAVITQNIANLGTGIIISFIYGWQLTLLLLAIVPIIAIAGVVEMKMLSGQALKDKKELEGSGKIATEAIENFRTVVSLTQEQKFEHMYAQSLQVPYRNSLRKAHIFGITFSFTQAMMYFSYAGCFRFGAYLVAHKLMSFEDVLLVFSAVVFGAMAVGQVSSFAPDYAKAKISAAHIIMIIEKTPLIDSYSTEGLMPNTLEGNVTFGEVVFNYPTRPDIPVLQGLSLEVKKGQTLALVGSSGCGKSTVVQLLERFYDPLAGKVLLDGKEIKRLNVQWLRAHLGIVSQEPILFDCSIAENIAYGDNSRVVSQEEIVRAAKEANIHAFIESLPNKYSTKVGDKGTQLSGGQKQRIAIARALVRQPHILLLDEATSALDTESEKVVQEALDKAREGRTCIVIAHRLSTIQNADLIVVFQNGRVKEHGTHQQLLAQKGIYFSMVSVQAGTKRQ

[2] = blockers of polyQ-driven CASP3 activation – cell-based (AID 1583); conditions: polyglutamine-induced caspase-3 activation, cell assay; stronger effect = higher value;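 tested at 10 µM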
[3] = yeast 75Q aggregation reduction – 75Q-TubU reporter (AID 1593); conditions: Yeast 75Q polyglutamine aggregation reporter
[4] = restoration of touch response, mutant HTT neurons – whole organism, C. elegans mechanosensory neurons, N-terminal huntingtin (AID 1599); conditions: C. elegans polyQ-huntingtin mechanosensory neurons, stronger effect = higher value
[5] = blockers of cytochrome c efflux from mitochondria – biochemical, purified mitochondria (AID 1603); conditions: stronger effect = lower value;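 note: mouse liver mitochondria challenged with calcium chloride; signal normalized to the plate average as 100%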
[6] = polyglutamine aggregate formation blockers (AID 1604); conditions: polyglutamine-induced protein aggregation inhibition assay; stronger effect = higher value; tested at 2.5 µM
[7] = rescue of PC12 cells from polyQ htt toxicity – LDH release (AID 1610); conditions: PC12 mutant huntingtin toxicity, final LDH at 4 uM, stronger effect = lower value
[8] = glutamate transport activators, MN-1 cells, MN-1 cell line (AID 1612); conditions: MN-1 motor neuron cells, stronger effect = higher value;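 note: tested at 1 µM final; 0% = mean of DMSO vehicle wells on each plate; positive means more glutamate uptake than control and negative means less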
[9] = GFP-Q80 aggregate reduction, neuronal-like cells, cell-based, NGF-treated PC12, GFPQ80 (AID 1614); conditions: PC12 NGF-treated GFP-polyQ80 inclusion reduction;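 note: lower means fewer inclusions and 0 means no inclusions at all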
[10] = 75Q-TubH aggregate inhibition, S. cerevisiae, yeast (AID 1616); conditions: S. cerevisiae 75Q-TubH polyglutamine aggregation suppression; stronger effect = higher value
[11] = compounds altering circadian rhythm period length – cell-based, LOPAC library, luminescence reporter (AID 2774); conditions: circadian reporter cells, at 7 µM, actives lie on both sides;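 note: values are relative to mean of DMSO wells on each plate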
[12] = compounds altering viability of human ES cells (AID 493140); conditions: human embryonic stem cell survival screen; stronger effect = higher value;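 note: cells exposed to compounds for four days before counting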
[13] = glutamate excitotoxicity neuroprotectants – cell-based, TUNEL DNA degradation staining, MNGlu (AID 1594); conditions: motor neurons, glutamate-induced death, at 1 µM, stronger effect = higher value
[14] = blockers of biotin-polyQ monomer incorporation into aggregates – biochemical, solid-phase synthetic aggregates, QA3 (AID 1585); conditions: polyQ aggregate elongation; EC50: measured here: elongation inhibition potency; inhibition: at 100 µM, stronger effect = higher value
[15] = biological target: Huntingtin (Homo sapiens) (UniProt P42858); test: mutant huntingtin aggregation blockers – QA1, dose response (AID 1584); conditions: in vitro mutant huntingtin aggregation assay; confirmation test; at 10 µM; stronger effect = lower value
Chain of Huntingtin (Homo sapiens) (P42858 whole entry, looked up): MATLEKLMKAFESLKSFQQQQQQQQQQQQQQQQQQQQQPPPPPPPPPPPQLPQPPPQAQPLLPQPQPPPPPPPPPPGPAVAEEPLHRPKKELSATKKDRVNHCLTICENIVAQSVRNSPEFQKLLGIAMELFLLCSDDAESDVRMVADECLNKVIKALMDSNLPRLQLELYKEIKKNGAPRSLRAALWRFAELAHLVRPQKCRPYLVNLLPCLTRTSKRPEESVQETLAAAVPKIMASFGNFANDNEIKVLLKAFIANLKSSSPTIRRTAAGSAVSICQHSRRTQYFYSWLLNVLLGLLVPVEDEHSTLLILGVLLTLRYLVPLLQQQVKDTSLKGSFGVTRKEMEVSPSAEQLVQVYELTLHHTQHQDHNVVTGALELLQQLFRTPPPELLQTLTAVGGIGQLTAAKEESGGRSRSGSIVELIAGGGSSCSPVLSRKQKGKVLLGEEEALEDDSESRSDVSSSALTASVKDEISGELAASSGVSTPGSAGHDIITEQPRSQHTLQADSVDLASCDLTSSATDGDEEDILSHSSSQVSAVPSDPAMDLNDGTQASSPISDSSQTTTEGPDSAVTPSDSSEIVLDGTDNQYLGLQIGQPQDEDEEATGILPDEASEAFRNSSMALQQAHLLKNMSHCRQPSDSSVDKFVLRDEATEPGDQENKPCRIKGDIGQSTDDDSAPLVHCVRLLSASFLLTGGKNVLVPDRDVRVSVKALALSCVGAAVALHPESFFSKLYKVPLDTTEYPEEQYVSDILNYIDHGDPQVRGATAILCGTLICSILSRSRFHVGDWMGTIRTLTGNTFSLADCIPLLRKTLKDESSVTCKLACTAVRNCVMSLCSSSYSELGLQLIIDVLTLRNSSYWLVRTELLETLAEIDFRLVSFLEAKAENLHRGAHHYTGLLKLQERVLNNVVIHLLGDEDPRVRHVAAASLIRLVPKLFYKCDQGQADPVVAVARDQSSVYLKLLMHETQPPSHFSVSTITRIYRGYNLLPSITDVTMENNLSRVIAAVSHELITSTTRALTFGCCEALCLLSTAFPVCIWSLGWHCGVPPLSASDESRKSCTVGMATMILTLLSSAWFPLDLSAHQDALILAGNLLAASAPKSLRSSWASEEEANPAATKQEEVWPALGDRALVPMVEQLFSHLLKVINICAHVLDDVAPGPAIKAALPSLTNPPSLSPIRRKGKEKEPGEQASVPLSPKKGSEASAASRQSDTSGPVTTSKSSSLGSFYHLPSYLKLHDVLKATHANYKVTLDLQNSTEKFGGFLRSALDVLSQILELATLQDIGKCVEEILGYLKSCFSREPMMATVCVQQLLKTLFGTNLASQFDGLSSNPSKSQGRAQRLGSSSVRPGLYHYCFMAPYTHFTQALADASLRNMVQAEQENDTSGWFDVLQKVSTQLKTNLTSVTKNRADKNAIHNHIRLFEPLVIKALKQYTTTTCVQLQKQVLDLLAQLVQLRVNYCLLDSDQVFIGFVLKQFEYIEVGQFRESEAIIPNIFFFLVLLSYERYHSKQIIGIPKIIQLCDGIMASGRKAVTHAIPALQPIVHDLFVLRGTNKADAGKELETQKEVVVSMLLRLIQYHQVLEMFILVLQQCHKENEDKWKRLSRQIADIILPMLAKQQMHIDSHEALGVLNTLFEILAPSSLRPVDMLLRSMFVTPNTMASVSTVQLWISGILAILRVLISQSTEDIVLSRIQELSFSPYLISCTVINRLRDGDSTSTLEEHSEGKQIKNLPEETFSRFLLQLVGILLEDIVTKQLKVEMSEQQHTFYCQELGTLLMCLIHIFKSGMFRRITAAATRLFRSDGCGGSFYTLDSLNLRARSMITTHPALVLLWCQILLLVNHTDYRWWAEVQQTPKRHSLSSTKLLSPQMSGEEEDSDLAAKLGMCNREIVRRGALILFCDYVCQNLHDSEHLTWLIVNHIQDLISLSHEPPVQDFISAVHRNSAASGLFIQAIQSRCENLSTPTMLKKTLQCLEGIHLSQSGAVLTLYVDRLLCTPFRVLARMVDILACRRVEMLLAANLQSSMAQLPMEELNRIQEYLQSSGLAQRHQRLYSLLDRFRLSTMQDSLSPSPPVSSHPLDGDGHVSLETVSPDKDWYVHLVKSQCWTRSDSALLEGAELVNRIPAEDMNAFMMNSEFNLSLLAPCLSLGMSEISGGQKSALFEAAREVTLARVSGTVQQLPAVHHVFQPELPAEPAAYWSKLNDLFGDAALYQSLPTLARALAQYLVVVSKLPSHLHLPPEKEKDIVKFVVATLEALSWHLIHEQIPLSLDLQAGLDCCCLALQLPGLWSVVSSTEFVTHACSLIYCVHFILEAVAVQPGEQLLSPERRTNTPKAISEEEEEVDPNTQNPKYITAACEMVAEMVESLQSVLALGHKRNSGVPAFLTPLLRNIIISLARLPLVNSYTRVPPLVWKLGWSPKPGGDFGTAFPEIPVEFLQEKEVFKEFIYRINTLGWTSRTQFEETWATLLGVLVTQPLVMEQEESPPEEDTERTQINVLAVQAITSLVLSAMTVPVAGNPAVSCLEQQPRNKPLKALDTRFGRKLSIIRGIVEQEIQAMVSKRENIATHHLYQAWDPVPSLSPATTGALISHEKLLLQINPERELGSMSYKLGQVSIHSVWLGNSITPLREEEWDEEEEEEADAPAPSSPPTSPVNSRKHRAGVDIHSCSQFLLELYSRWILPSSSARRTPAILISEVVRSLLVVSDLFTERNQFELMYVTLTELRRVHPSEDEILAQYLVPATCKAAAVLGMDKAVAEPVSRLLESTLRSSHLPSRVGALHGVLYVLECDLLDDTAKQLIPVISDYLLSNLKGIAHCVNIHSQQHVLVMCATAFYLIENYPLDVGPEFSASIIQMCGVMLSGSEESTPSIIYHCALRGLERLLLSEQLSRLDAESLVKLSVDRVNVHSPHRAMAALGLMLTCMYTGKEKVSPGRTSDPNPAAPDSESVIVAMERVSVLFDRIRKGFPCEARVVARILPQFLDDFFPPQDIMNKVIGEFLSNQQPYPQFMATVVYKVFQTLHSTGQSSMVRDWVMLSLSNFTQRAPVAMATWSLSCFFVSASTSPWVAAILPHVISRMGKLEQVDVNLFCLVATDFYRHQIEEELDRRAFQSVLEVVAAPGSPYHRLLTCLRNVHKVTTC

[16] = blockers of MitoPT in mitochondria (AID 1580); conditions: isolated mitochondria, permeability transition inhibition

SMILES	fluorescence slope change [1]	inhibition [2]	score [3]	rescue above control [4]	cytochrome c release ratio [5]	inhibition of aggregation [6]	normalised LDH release [7]	glutamate uptake change [8]	inclusion score [9]	aggregation suppression score [10]	period change [11]	survival [12]	protection [13]	EC50 [14]	inhibition [14]	aggregation ratio [15]	EC50 [16]
C[N+](C)(C)CCOC(N)=O	12.8% (inactive)	19.3%	1.38	2.63	0.77	60.9%	0.399	-6.66%	2	1.67	0.05 h (inactive)	4.67 (inactive)					
O=C(O)c1ccc(S(=O)(=O)N(Cl)Cl)cc1		18.5%	1.25	8.13	0.74	56.3%		-1.46%	2	1.13							
O=C(Nc1ccc([N+](=O)[O-])cc1Cl)c1cc(Cl)ccc1O		63.3%	1.5	-13	0.91	41.7%	-0.146	-52.2%		0.882	0.06 h (inactive)	1.67 (inactive)					
Cc1nnc(NS(=O)(=O)c2ccc(N)cc2)s1	9.7% (inactive)	18.6%	1.23	-5.75	1.01	68.2%		17.5%	2	1.24		5.75 (inactive)	35% (active)				
O=NN(CCCl)C(=O)NCCCl	11.5% (inactive)	-31.5%	0.3	5.39	0.91	72.2%	0.621	5.94%		0.185	0.115 h (inactive)						
C=C1c2cccc(O)c2C(O)=C2C(=O)[C@]3(O)C(O)=C(C(N)=O)C(=O)[C@@H](N(C)C)[C@@H]3[C@@H](O)[C@H]12		-86.7%	0.99	0	0.49	29.5%		-2.5%	1	0.29		4.33 (inactive)		132 µM	60% (active)		
CC(NCCC(c1ccccc1)c1ccccc1)c1ccccc1 (stereo not drawn)	200% (active)	36.8%	1.04	0	0.33	-3.7%	1.14	-8.71%		1.16		3.08 (inactive)					
CO[C@@]1(NC(=O)C(C(=O)O)c2ccc(O)cc2)C(=O)N2C(C(=O)O)=C(CSc3nnnn3C)CO[C@@H]21 (stereo partly drawn)	63.7% (active)	10.7%	1.04	12.8	0.83	72.2%		0.13%	1	1.14		6.42 (inactive)		2 µM	91.1% (active)		
C=Cc1c(C)c2cc3[nH]c(cc4nc(cc5nc(cc1[nH]2)C(C)=C5CCC(=O)O)C(CCC(=O)O)=C4C)c(C)c3C=C		39.5%	0.75		1.37	77.5%		5.14%		0.995	-0.02 h (inactive)			106 µM	59% (active)	0.595	
Cc1ccc(C(=O)C(C)CN2CCCCC2)cc1 (stereo not drawn)		-24.9%	0.57	-2.41	0.96	37.2%	0.861	-0.03%	1.5	0.367							
O=C1c2c(O)cccc2Cc2cccc(O)c21		18.6%	1.5	0.38	0.41	37.9%		5.46%	2	1.2						0.75	
Cc1cc(C2CCCCC2)n(O)c(=O)c1		60.9%	0.13	6.29	0.91	72.2%	0.668	-12%		0.0349		0.667 (inactive)					
O=C(N[C@H](CO)[C@H](O)c1ccc([N+](=O)[O-])cc1)C(Cl)Cl		-3.82%	1	-3.71	0.72	55%		7.27%	2	1.2							
Oc1c(Cl)cc(Cl)cc1Sc1cc(Cl)cc(Cl)c1O		-9.02%	-0.24	9.15	0.74	-7.69%	1.06	-39%		0.0465							0.3 µM (active)
CN(C)c1ccc(C(=C2C=CC(=[N+](C)C)C=C2)c2ccc(N(C)C)cc2)cc1		60.7%	-6.36	0	1.35	16.7%	0.824	-15.7%		-1.97							
Oc1cccc(O)c1		9.11%	1.66	3.39	0.9	60.3%		8.45%	2	1.13							
Nc1c(Br)cc(Br)cc1CNC1CCC(O)CC1 (stereo not drawn)	57.2% (active)	-21.8%	1.12	-1.56	1.08	54.5%	0.856	5.04%	2	1.15		4.58 (inactive)					
NS(=O)(=O)c1cc2c(cc1Cl)NC(CSCc1ccccc1)=NS2(=O)=O	78.4% (active)	25.2%	1.43	-12.2	1.07	47.9%		-3.22%	2	1.51		3.08 (inactive)	57% (active)				
CN(C)/N=N/c1nc[nH]c1C(N)=O		17.5%	1.36	-5.12	0.99	9.26%		-11.4%	2	1.16							
CCN(CC)C(=O)c1cccc(C)c1		9.84%	1.21	-4.11	1.07	28.8%		1.78%	2	1.01							
CC(=O)Oc1cccc(O)c1		-9.3%	1.19	8.59	0.86	-34.2%		-3.14%	2	0.901							
S=P(N1CC1)(N1CC1)N1CC1		8.19%	0.94	-0.95	0.82	63.2%		2.63%	1.5	0.449							
CCCCCCCCCCCCCCCCCCOCC(O)CO (stereo not drawn)		-51.6%	1.03	2.94	1	34.7%		11.1%	2	0.825							
OC[C@H]1O[C@@H](O[C@@H]2[C@@H](CO)O[C@](O)(CO)[C@H]2O)[C@H](O)[C@@H](O)[C@H]1O		-7.91%	1.23	-9.67	1.19	51.2%		8.9%	2	0.924							
CC1(C)S[C@@H]2[C@H](NC(=O)C(C(=O)O)c3ccccc3)C(=O)N2[C@H]1C(=O)O (stereo partly drawn)		9.67%	1.9	-7.2	0.95	60.9%		7.16%	2	1.65							

SMILES	fluorescence slope change [1]	inhibition [2]	score [3]	rescue above control [4]	cytochrome c release ratio [5]	inhibition of aggregation [6]	normalised LDH release [7]	glutamate uptake change [8]	inclusion score [9]	aggregation suppression score [10]	period change [11]	survival [12]	protection [13]	EC50 [14]	inhibition [14]	aggregation ratio [15]	EC50 [16]
CC(=O)Nc1ccc(S(=O)(=O)Nc2ccc([N+](=O)[O-])cc2)cc1		15.7%	1.4	-10.3	1.02	15.7%	0.673	20.4%	2	1.23							
CC(=O)NCCCCCC(=O)O		22.1%	1.42	-0.56	1.37	74.4%		-9.11%	2	1.24							
CN1CCCN=C1COC(=O)C(O)(c1ccccc1)C1CCCCC1 (stereo not drawn)		21.6%	1.24	4.84	0.8	60.8%		10.4%	2	1.26							
NC(=O)N/N=C/c1ccc([N+](=O)[O-])o1		21.9%	1.11	14.1	1.45	74.9%	0.973	16.7%	2	0.831		16.2 (inactive)					
CC1=C(C(=O)O)N2C(=O)[C@@H](NC(=O)[C@H](N)C3=CCC=CC3)[C@H]2SC1		-6.99%	1.49	19	0.86	74.7%		-0.28%	2	1.56							
Cc1ccc(C(C)C)cc2c(C)ccc1-2		0.23%	-2.73	1.94	3.4	30.6%		4.08%		-1.39				57 µM	73.4% (active)		
Oc1c(Cl)cc(Cl)c(Cl)c1Cc1c(O)c(Cl)cc(Cl)c1Cl		5.38%	-1.67	-6.64	0.45	91.6%	0.936	-31.4%		-0.244							0.3 µM (active)
O=C(O)CCCCC1CCSS1 (stereo not drawn)		-33.9%	0.61	2.24	0.89	39.2%		-7.39%	2	0.186							
Nc1ccc(C(=O)O)cc1		2.66%	1.16	-2.5	0.9	72.2%		15.6%	2	1.25							
C[C@H]1c2cccc(O)c2C(O)=C2C(=O)[C@]3(O)C(O)=C(C(N)=O)C(=O)[C@@H](N(C)C)[C@@H]3[C@@H](O)[C@@H]21		-6.11%	0.83	0	0.35	64.1%	0.903	-7.42%	0.5	0.446	-0.14 h (inactive)						
CC(=O)OCC(COC(C)=O)OC(C)=O		0.15%	1.44	-1.97	1.1	72.7%		-13.9%	2	1.25							
CCN(CC)CCNc1ccc(CO)c2sc3ccccc3c(=O)c12	-2.7% (inactive)	2.1%	1.79	-7.32	1.54	91.6%	0.8	14.7%		0.977		1.33 (inactive)		71 µM	82.8% (active)		
CO[C@@H]1[C@@H](OC(N)=O)[C@@H](O)[C@H](Oc2ccc3c(O)c(NC(=O)c4ccc(O)c(CC=C(C)C)c4)c(=O)oc3c2C)OC1(C)C		-0.61%	1.59	-8.05	0.96	-73.2%		-19%	2	0.623							
OCc1ccccc1O		-8.47%	1.17	12.8	0.81	67.8%		16.3%	2	1.11							
O=C(CCBr)N1CCN(C(=O)CCBr)CC1		-31.6%	0.93	9.78	0.86	52.8%		17.8%	2	0.931							
NC(Cc1ccc(Cl)cc1)C(=O)O (stereo not drawn)		2.04%	1.27	22.3	0.79	83.3%		-15.1%	2	1.23	-0.015 h (inactive)						
CCCCC1C(=O)N(c2ccccc2)N(c2ccccc2)C1=O		9.66%	0.64	2.39	0.96	76%		-15.3%	2	0.296	0.01 h (inactive)						
NC(=O)NC(=O)Cc1ccccc1		24.8%	1.34	-4.86	1.02	4.16%		-11.7%	2	1.17							
N[C@@H](CCC(=O)N[C@@H](CS)C(=O)NCC(=O)O)C(=O)O		17.6%	1.4	-4.11	0.98	45.5%		13.8%	2	1.61							
O=C(O)c1ccccc1O		11.5%	0.77	-5.04	0.97	56.1%		15.9%	2	0.863							
COc1ccc(CN(CCN(C)C)c2ncccn2)cc1		10.6%	1.36	1.69	1.27	22.2%		-15.6%	2	1.43							
CNC[C@H](O)c1cccc(O)c1		-27.4%	1.21	-6.19	0.84	47.4%		3.44%	2	1.2	-0.48 h (inactive)						
O=c1cc(CO)occ1O		12%	1.29	10.1	0.94	21.8%		5.22%	2	1.36							
COc1cccc(OC)c1C(=O)N[C@@H]1C(=O)N2[C@@H]1SC(C)(C)[C@@H]2C(=O)O		11.5%	1.48	-12.3	0.93	45.9%		17.4%	2	1.05							
